Experimental data from PubChem BioAssay AID651598 (Sanford-Burnham Center for Chemical Genomics, 2012).
“And” between values parts separate entries of the source, which are not always exact repeats. Equal values may be shown once.

Biological target: Apelin receptor (Homo sapiens) (UniProt P35414)
Assay: APJ beta-arrestin recruitment blockade alongside CXCR6 – cell-based, DiscoveRx, panel, CHO-K1, counter-screen for CXCR6 antagonist project, SAR follow-up (AID 651598)
Settings: CHO-K1 PathHunter beta-arrestin luminescence, antagonist mode; run 5, at 80 µM (top of the series)

Apelin receptor (Homo sapiens), sequence (P35414 whole entry, looked up): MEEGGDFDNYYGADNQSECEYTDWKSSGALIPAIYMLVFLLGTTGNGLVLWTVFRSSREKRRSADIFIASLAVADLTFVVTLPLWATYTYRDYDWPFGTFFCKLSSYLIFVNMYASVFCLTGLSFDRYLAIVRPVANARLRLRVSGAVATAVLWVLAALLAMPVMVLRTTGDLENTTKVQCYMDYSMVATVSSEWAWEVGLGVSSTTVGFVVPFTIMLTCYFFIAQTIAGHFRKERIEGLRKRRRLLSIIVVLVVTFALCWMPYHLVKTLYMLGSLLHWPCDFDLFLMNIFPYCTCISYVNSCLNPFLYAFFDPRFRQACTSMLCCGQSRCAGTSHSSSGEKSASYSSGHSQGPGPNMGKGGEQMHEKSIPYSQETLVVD

Compound | inhibition
COc1cc(C(=O)NC2CC3CCCC(C2)N3CC(=O)Nc2ccccc2)cc(OC)c1OC (stereo not drawn) | 11% and 14.6% and 16%
COc1cc(C(=O)NC2CCN(CC(=O)Nc3ccccc3)CC2)cc(OC)c1OC | -5.74%
COc1cc(C(=O)NC2CC3CCC(C2)N3CC(=O)Nc2ccccc2)cc(OC)c1OC (stereo not drawn) | -14.1% and -9.09%
